Source: PubChem BioAssay (NCATS)
Results filed as inconclusive are left out. Unmarked numbers belong to inactive results. Calls of active or inactive are those of the source. Unless noted, the call rests on the fitted dose curve; in most records, active means well fitted curve in either direction with a large enough effect (not every such curve was filed as active); inconclusive means small, poorly fitted or top-dose-only effect, or another doubt; inactive means flat fitted curve, though single readings scatter.

Test system: not listed separately
Test: AP1 Signaling Pathway (AID 357);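 further: ME-180 reporter cells stimulated with EGF at its EC50 level; on the % scale 0 is the no-effect control and ±100 the full control effect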
Conditions: ME-180 (cervical carcinoma) AP-1-bla reporter, EGF-induced, beta-lactamase ratio, 5 h; at 7.69 µM (top of the series) unless noted
In short: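 Cells are seeded overnight, exposed to compound titrations and an EC50 level of EGF for 5 hours at 37 °C, then loaded with CCF4 dye for 2.5 hours. Beta-lactamase activity under the AP-1 element is read as a blue/green ratio.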

SMILES	activity change, negative = inhibition [%]
Cc1cc(Nc2ccc(N=Nc3ccc(O)c4ncccc34)cc2)nc(C)n1	9.64
c1ccc2c[n+](CCCC[n+]3ccc4ccccc4c3)ccc2c1	9.12
CC1CCN(CC[S-])CC1.O.O.[Cl][Pt]	29.8
CC1(C)COCN1COC1CCCCC1	-2.54
NC(=O)NCCS[C@H]1CCCC[C@@H]1O	3.84
COc1cc(O)c2c(O)c3c(c4c2c1[C@@]1(C4)C(C)=CCCC1(C)C)[C@H](O)[C@@]1(O)CC(=O)C(C(N)=O)=C(O)[C@]1(O)C3=O	-27.8
COc1cccc2c1C(=N)c1c(O)c3c(c(O)c1C2=O)C[C@](O)(C(C)=O)C[C@@H]3O[C@H]1C[C@H](N)[C@@H](O)[C@H](C)O1	-2.66
O=C(c1ccc([N+](=O)[O-])cc1)[C@@H](Br)[C@@H](Br)c1ccnc2ccccc12	-11.4

Molecular target: Cytochrome P450 1A2 (Homo sapiens) (UniProt P05177)
Test: p450-cyp1a2 (AID 410; calls by dose curve; further: potency means the concentration at half of the fitted maximal effect;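 on activity change, negative = inhibition: -100% = full effect of reference inhibitor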)
Conditions: recombinant CYP1A2, luciferin-ME demethylation, luminescence; series mostly up to 11.4 µM; activity change, negative = inhibition: at the top concentration
In short: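 O-Demethylation of luciferin 6' methyl ether by human CYP1A2 is monitored as luciferase luminescence. Substrate sits at Km (100uM); enzyme is 20nM. Values are scaled to 57 uM furafylline as maximal inhibition.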

Cytochrome P450 1A2 (Homo sapiens), sequence (P05177 whole entry, looked up): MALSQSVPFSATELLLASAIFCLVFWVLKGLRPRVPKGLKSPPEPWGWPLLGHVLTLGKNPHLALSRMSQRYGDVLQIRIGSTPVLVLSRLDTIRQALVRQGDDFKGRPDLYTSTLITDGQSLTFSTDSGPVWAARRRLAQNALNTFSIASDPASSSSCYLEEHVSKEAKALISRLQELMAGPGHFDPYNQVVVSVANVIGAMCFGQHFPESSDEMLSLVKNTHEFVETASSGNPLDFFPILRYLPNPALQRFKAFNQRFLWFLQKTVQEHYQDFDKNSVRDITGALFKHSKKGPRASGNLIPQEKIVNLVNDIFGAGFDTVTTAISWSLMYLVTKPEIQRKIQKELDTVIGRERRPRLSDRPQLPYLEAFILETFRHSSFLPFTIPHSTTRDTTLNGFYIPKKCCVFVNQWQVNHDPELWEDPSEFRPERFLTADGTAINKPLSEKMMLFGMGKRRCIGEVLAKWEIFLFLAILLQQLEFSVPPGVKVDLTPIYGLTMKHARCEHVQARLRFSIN

SMILES	activity change, negative = inhibition	Potency
O=C(O)C[C@H](Cc1ccccc1Cl)C(=O)O	-17.6%	
Cc1cc(Cl)nc(NC(=O)CSc2ccc(Cl)cc2)n1		5010 nM (active)
COc1ccc2c(=O)cc(-c3ccncc3)oc2c1OC		1580 nM (active)
c1ccc2c(CC3NCCN3)cccc2c1	-7.4%	
NC([N-]/N=C/c1ccccn1)=[S]=[Fe].O=S(=O)(O)O	15.8% [at 2.29 µM]	
OCCCN=C1CCCCC1	-9.6%	
CC(CC(=O)O)(CC(=O)O)c1ccccc1	-0.7%	
CC(=O)O[C@H]1CC[C@@]2(C)C(=CC[C@@H]3[C@@H]4CC[C@H](c5cc(C(F)(F)F)n(C(C)=O)n5)[C@]4(C)CC[C@@H]32)C1	-13.7%	
CN(C)Cc1cc(O)c(O)c(CN(C)C)c1	-8.6%	
Cn1c(=S)c2[nH]c(SCCCc3ccccc3)nc2n(C)c1=O		3160 nM (active)
Cc1noc(NC(=O)Nc2ccccc2F)c1C#N		794 nM (active)
COc1cccc(Nc2ncc3ncc(=O)n(C4CC4)c3n2)c1		631 nM (active)
Cc1nnc(S(=O)(=O)c2ccc(N=Nc3c(N)nc(N)nc3N)cc2)s1	-10.2% [at 2.29 µM]	
Cc1cc(SCC(=O)c2ccccc2)nc2ccccc12		398 nM (active)
CC(CCC(=O)O)(c1ccc(O)cc1)c1ccc(O)cc1	-5.8%	
C[C@]12CC[C@H]3c4ccc(O)cc4CC[C@@H]3[C@H]1CC[C@@H]2OC(=O)CCc1ccccc1	-13.8% [at 2.29 µM]	

SMILES	activity change, negative = inhibition	Potency
C/C(=N/O)[C@@H]1C[C@H](CC(=O)O)C1(C)C	-2.9%	
Nc1nc(N)c2[nH]c(CNc3ccc(C(=O)O)cc3)nc2n1	-9.6%	
Nc1nc(N)nc(CCCCc2nc(N)nc(N)n2)n1	8.1% [at 2.29 µM]	
Cc1c(S(=O)(=O)O)ccc(N=Nc2c(O)c(C(=O)O)cc3ccccc23)c1Cl		5010 nM (active)
c1ccc2cc(NCNc3ccc4ccccc4c3)ccc2c1		631 nM (active)
OC[C@@H]1O[C@@H](N2CCN([C@@H]3O[C@@H](CO)[C@@H](O)[C@H](O)[C@H]3O)CC2)[C@@H](O)[C@H](O)[C@H]1O	-9.7% [at 2.29 µM]	
CC1=NN(c2ccccc2)C(=O)[C@@H]1N=Nc1ccc(S(N)(=O)=O)cc1		1260 nM (active)
O=C1Oc2ccccc2C(=O)/C1=C\N1C(=O)N/C(=C\c2ccccc2O)C1=O		316 nM (active)
Cc1ccc(N=Nc2c(O)c3ccccc3[nH]c2=O)c(S(=O)(=O)N(C)C)c1	-14.6% [at 2.29 µM]	
CCCCNN	-6.5% [at 2.29 µM]	
CN(C)CCCN1c2ccc3ccccc3c2Sc2cccc(Cl)c21		1000 nM (active)
N=C1C=CC(=C(c2ccc(N)cc2)c2ccc(N)cc2)C=C1		3980 nM (active)
O=C(O)Cn1ccnc1[N+](=O)[O-]	-4%	
C[C@@H]1CCCN(C[C@@H](O)CN2CCCc3ccccc32)C1	-10.7%	
NCCSCCC(=O)O	-2.9%	
COc1ccc2c(c1)N(CC[C@H]1CCCCN1C)c1ccccc1S2		1260 nM (active)

Test system: not listed separately
Test: NFAT Signaling Pathway (AID 444);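 further: carbachol stimulus at about its EC50 of 1 µM final; on the % scale 0 is the no-effect control and ±100 the full control effect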
Conditions: Jurkat NFAT-bla M1, carbachol, beta-lactamase ratio, 5 h; at 7.69 µM (top of the series) unless noted
In short: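 Jurkat cells carrying an NFAT-driven β-lactamase reporter and co-transfected muscarinic M1 receptor were treated with compound plus carbachol (1 uM final, an EC50 level) for 5 h at 37 °C. CCF4 loading followed for 1 h at RT; 460/530 nm ratio gave %activity.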

SMILES	activity change, negative = inhibition
O=C(O)C[C@H](Cc1ccccc1Cl)C(=O)O	-7.65%
Cc1cc(Cl)nc(NC(=O)CSc2ccc(Cl)cc2)n1	16.8%
COc1ccc2c(=O)cc(-c3ccncc3)oc2c1OC	2.62%
c1ccc2c(CC3NCCN3)cccc2c1	-8.06%
NC([N-]/N=C/c1ccccn1)=[S]=[Fe].O=S(=O)(O)O	-1.69%
OCCCN=C1CCCCC1	7.24%
CC(CC(=O)O)(CC(=O)O)c1ccccc1	4.46%
CC(=O)O[C@H]1CC[C@@]2(C)C(=CC[C@@H]3[C@@H]4CC[C@H](c5cc(C(F)(F)F)n(C(C)=O)n5)[C@]4(C)CC[C@@H]32)C1	12.1%
CN(C)Cc1cc(O)c(O)c(CN(C)C)c1	3.49%
Cn1c(=S)c2[nH]c(SCCCc3ccccc3)nc2n(C)c1=O	3.04%
Cc1noc(NC(=O)Nc2ccccc2F)c1C#N	11.4%
COc1cccc(Nc2ncc3ncc(=O)n(C4CC4)c3n2)c1	-22.2%
Cc1nnc(S(=O)(=O)c2ccc(N=Nc3c(N)nc(N)nc3N)cc2)s1	7.42%
Cc1cc(SCC(=O)c2ccccc2)nc2ccccc12	13.7%
CC(CCC(=O)O)(c1ccc(O)cc1)c1ccc(O)cc1	6.62%
C[C@]12CC[C@H]3c4ccc(O)cc4CC[C@@H]3[C@H]1CC[C@@H]2OC(=O)CCc1ccccc1	-14.3%

SMILES	activity change, negative = inhibition
C/C(=N/O)[C@@H]1C[C@H](CC(=O)O)C1(C)C	9.94%
Nc1nc(N)c2[nH]c(CNc3ccc(C(=O)O)cc3)nc2n1	23.3%
Nc1nc(N)nc(CCCCc2nc(N)nc(N)n2)n1	12.4%
Cc1c(S(=O)(=O)O)ccc(N=Nc2c(O)c(C(=O)O)cc3ccccc23)c1Cl	-10.7%
c1ccc2cc(NCNc3ccc4ccccc4c3)ccc2c1	-15.6%
OC[C@@H]1O[C@@H](N2CCN([C@@H]3O[C@@H](CO)[C@@H](O)[C@H](O)[C@H]3O)CC2)[C@@H](O)[C@H](O)[C@H]1O	-2.18%
CC1=NN(c2ccccc2)C(=O)[C@@H]1N=Nc1ccc(S(N)(=O)=O)cc1	9.48%
O=C1Oc2ccccc2C(=O)/C1=C\N1C(=O)N/C(=C\c2ccccc2O)C1=O	-7.15%
Cc1ccc(N=Nc2c(O)c3ccccc3[nH]c2=O)c(S(=O)(=O)N(C)C)c1	2.83%
CCCCNN	9.69%
CN(C)CCCN1c2ccc3ccccc3c2Sc2cccc(Cl)c21	1.06%
O=C(O)Cn1ccnc1[N+](=O)[O-]	-1.99%
C[C@@H]1CCCN(C[C@@H](O)CN2CCCc3ccccc32)C1	-7.43%
NCCSCCC(=O)O	11.4%
COc1ccc2c(c1)N(CC[C@H]1CCCCN1C)c1ccccc1S2	-80.4% (active)
